Experimental data published in PubChem BioAssay (NCATS).
Values joined by “and” are separate entries in the source; they are usually repeats but may differ in a detail not shown here. Identical values can stand only once. Inconclusive results are not listed. Entries that show only a call come without a potency. Active and inactive are the calls of the source. Unless noted, calls follow the shape of the full dose curve.

test: Primary qHTS to identify inhibitors of SARS-CoV-2 cell entry (AID 1645846); details: SARS-CoV-2 pseudovirus cell entry assay, luminescence; activity change, negative = inhibition: at 57.1 µM (top of the series) unless noted; series mostly up to 57.1 µM; also: nearly all actives have a fitted effect of over 45% in size
Summary of the method: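 Entry measured by luciferase signal 48 h after adding SARS-CoV-2-S pseudotyped MLV particles to HEK293-ACE2 cells preincubated 1 h with compounds. Normalisation: bald particles and spike particles.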
Potency is read from the fitted curve at half-maximal effect.

| SMILES | activity change, negative = inhibition | Potency | outcome |
| --- | --- | --- | --- |
| CCCCCCCCCCCCCCCCO | -7.94% | – | – |
| Cc1cc2nc3c(=O)[nH]c(=O)nc-3n(C[C@H](O)[C@H](O)[C@H](O)CO)c2cc1C | – | inactive | – |
| O=C(O)CNC(=O)c1ccccc1 | – | inactive | – |
| CO[C@@]1(NC(=O)CSCC#N)C(=O)N2C(C(=O)O)=C(CSc3nnnn3C)CS[C@@H]21 | – | inactive | – |
| CC(=O)N(CC(O)CO)c1c(I)c(C(=O)NCCO)c(I)c(C(=O)NCC(O)CO)c1I (stereo unspecified) | -15% | – | – |
| CN/C(=C\[N+](=O)[O-])NCCSCc1csc(CN(C)C)n1 | – | inactive | – |
| O=C(CO)[C@@H](O)[C@H](O)[C@@H](O)CO | -14.3% | – | – |
| C[C@@H]1CN(c2c(F)c(F)c3c(=O)c(C(=O)O)cn(C4CC4)c3c2F)C[C@H](C)N1 | – | inactive | – |
| C[N+]1(C)[C@@H]2CC(OC(=O)[C@H](CO)c3ccccc3)C[C@H]1[C@@H]1O[C@@H]12 (stereo partly specified) | – | inactive | – |
| O=c1[nH]c(=O)n([C@H]2CCCO2)cc1F | – | inactive | – |
| C=CCN1CCc2nc(N)sc2CC1 | – | inactive | – |
| CCC1(C)CC(=O)NC1=O (stereo unspecified) | -9.22% [at 114 µM] | inactive | – |
| CC(=O)Oc1cccc(O)c1 | -13.8% | – | – |
| CC(=O)Oc1cc(C(C)C)c(OCCN(C)C)cc1C | – | inactive | – |
| Nc1nc2ccc(OC(F)(F)F)cc2s1 | – | inactive | – |
| COc1ccnc(CS(=O)c2nc3ccc(OC(F)F)cc3[nH]2)c1OC (stereo unspecified) | – | inactive | – |
| COc1ccc(-c2cc(=O)c3c(O)cc(O[C@@H]4O[C@H](CO[C@@H]5O[C@@H](C)[C@H](O)[C@@H](O)[C@H]5O)[C@@H](O)[C@H](O)[C@H]4O)cc3o2)cc1O | – | inactive | – |
| CC(C)(C)CC(C)(C)c1ccc(OCCOCC[N+](C)(C)Cc2ccccc2)cc1 | – | 20 µM (active) | – |
| C#CCC(Cc1cnc2nc(N)nc(N)c2n1)c1ccc(C(=O)N[C@@H](CCC(=O)O)C(=O)O)cc1 (stereo partly specified) | -93.7% | – | – |
| CC1(C)O[C@@H]2C[C@H]3[C@@H]4CCC5=CC(=O)C=C[C@]5(C)[C@@H]4[C@@H](O)C[C@]3(C)[C@]2(C(=O)CO)O1 | – | inactive | – |
| C[C@H]1O[C@@H](n2cc(F)c(=O)[nH]c2=O)[C@H](O)[C@@H]1O | -10.7% and -12.7% | – | – |
| Cc1cc(O)c2c(O)c3c(O)cccc3cc2c1 | -3.92% | – | – |
| C/C(=N\O)[C@@H](C)NCC(C)(C)CN[C@H](C)/C(C)=N/O | – | inactive | – |
| C[n+]1c2cc(N)ccc2cc2ccc(N)cc21 (tested in a mixture with another compound) | – | 7.94 µM (active) | – |
| Nc1ccn([C@@H]2CS[C@H](CO)O2)c(=O)n1 | -19.3% [at 114 µM] | inactive | – |
| CCO[C@H](Cc1ccc(OCCc2ccc(OS(C)(=O)=O)cc2)cc1)C(=O)O | – | inactive | – |
| CN[C@@H]1[C@@H](O)[C@@H](O[C@@H]2[C@H](O)[C@H](O[C@H]3OC(CN)=CC[C@H]3N)[C@@H](N)C[C@H]2N)OCC1(C)O (stereo partly specified) | – | inactive | – |
| NC1CCN(c2nc3c(cc2F)c(=O)c(C(=O)O)cn3-c2ccc(F)cc2F)C1 (stereo unspecified) | – | inactive | – |
| NC(N)=NCCN1CCCCCCC1 | – | – | inactive [at 0.702 µM] |
| CC(=O)S[C@@H]1CC2=CC(=O)CC[C@]2(C)[C@H]2CC[C@@]3(C)[C@@H](CC[C@@]34CCC(=O)O4)[C@H]12 | -11% | – | – |

test: Primary qHTS for inhibitors of nuclear receptor binding SET domain protein 2 (NSD2) in an isogenic RCH-ACV NSD2 p.E1099K mutant (9B) (AID 1645876; active = well fitted curve in the direction sought with a large enough effect; an effect the other way counts as inactive or inconclusive; also: nearly all actives have a fitted effect of over 70% in size); details: RCH-ACV NSD2 E1099K (9B) viability, CellTiter-Glo, 72 h; series mostly up to 44.9 µM

| SMILES | Potency |
| --- | --- |
| CC(=O)NC1CCSC1=O (stereo unspecified) | inactive |
| O=C1OC(CCN2CCCCC2)OC1(c1ccccc1)c1ccccc1 (stereo unspecified) | 8.41 µM (active) |
| Clc1cccc(SC2CCNCC2)n1 | inactive |
| COC(=O)[C@@H](N)CCCN/C(N)=N/[N+](=O)[O-] | inactive |
| O=C1CN=C(c2ccccc2)c2cc([N+](=O)[O-])ccc2N1 | inactive |

test: Primary qHTS for inhibitors of nuclear receptor binding SET domain protein 2 (NSD2) in an RCH-ACV wild type WT cells (2C) (AID 1645877; active = well fitted curve in the direction sought with a large enough effect; an effect the other way counts as inactive or inconclusive; also: nearly all actives have a fitted effect of over 70% in size); details: RCH-ACV (leukaemia line) NSD2 WT (2C) viability, CellTiter-Glo, 72 h; series mostly up to 44.9 µM

| SMILES | Potency |
| --- | --- |
| CC(=O)NC1CCSC1=O (stereo unspecified) | inactive |
| O=C1OC(CCN2CCCCC2)OC1(c1ccccc1)c1ccccc1 (stereo unspecified) | 13.3 µM (active) |
| Clc1cccc(SC2CCNCC2)n1 | inactive |
| COC(=O)[C@@H](N)CCCN/C(N)=N/[N+](=O)[O-] | inactive |
